Most compounds without a hit are left out; they make up all but 14% or so of the library.
4MU fluor = compound fluoresces in the 4-MU spectral region | compound autofluorescence, 340/450 nm, 4-MU equivalents; stronger effect = higher value | max dye-equivalent concentration, M | 59,000 tested, 11% active | AID 589; in the data active = max dye-equivalent concentration above about 10 nM; inconclusive = mostly about 1.1 nM to 9.6 nM
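Compounds in 100 mM Tris, pH 8.0, sat 15 min at room temperature before fluorescence was read at 340 nm excitation/450 nm emission; a per-plate six-point 4-MU standard curve converted signals to dye-equivalent concentration at each compound concentration.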
CRE Fsk mod = CRE-bla signaling modulation under forskolin stimulation | CHO CRE-bla reporter (cAMP response element driving beta-lactamase), forskolin EC10, beta-lactamase ratio | Potency, µM (highest dose often 38.2 µM), hits mostly activators | 71,000 tested, 2.5% active | AID 662; active = well fitted activation curve with a large enough effect in the signal ratio, with a control signal flat, not every such curve was filed as active; inconclusive = small, poorly fitted or top-dose-only effect, or effect the other way, or a change in a side signal; the % refers to the signal ratio
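Using CellSensor CRE-bla CHO cells in Opti-MEM with 0.5% dialyzed FBS, compounds were titrated with EC10 NKH 477 for 3 h at 37 °C. CCF4 ratio (460/530 nm) gave %Activity; AC50 derived.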
HADH2 inhib = inhibitors of human HADH2 dehydrogenase; Q99714; recombinant HADH2, NADH fluorescence, beta-hydroxybutyryl-CoA; Potency, µM (series often up to 57.1 µM), usual class: inhibitors; 73,000 tested, 3.4% active; note: nearly all actives have a fitted effect of over 60% in size
Target sequence (Q99714 whole entry, looked up, one chain of several): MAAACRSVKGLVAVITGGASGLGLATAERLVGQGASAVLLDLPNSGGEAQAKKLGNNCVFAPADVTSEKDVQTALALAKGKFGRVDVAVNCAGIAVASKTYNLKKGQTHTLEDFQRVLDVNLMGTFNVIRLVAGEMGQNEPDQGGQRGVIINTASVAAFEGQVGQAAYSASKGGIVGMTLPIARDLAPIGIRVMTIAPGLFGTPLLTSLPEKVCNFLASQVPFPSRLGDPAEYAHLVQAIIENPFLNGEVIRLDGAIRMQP
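Activity measured as NADH fluorescence gain (360/450 nm), taken as the change between first and last reads of a 4-min kinetic run. Conditions: pH 9.0 Tris buffer, 20 nM E. coli-expressed His-tagged enzyme, 1 mM NAD+, 90 uM beta-hydroxybutyryl-CoA; 15-min compound preincubation.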
HSD17B inhib = HSD17B dehydrogenase inhibition; Q99714; recombinant HSD17B10, NADH fluorescence kinetic; Potency, µM (doses to about 57.1 µM), usual class: inhibitors; 75,000 tested, 7.6% active;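 note: the protocol describes HADH2 (HSD17B10) and not the HSD17B4 of the title; nearly all actives have a fitted effect of over 70% in size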
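Enzyme plus compound, 15 min room temperature; substrate mix added (NAD+ 1 mM, beta-hydroxybutyryl-CoA 90 uM final); plates read kinetically for NADH fluorescence. HADH2 was His-tagged, E. coli-derived, 20 nM.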
AID923 = qHTS Assay for Allosteric/Competitive Inhibitors of Caspase-1: Spectroscopic Profiling in AFC Spectral Region; Potency, µM (top dose mostly 57.5 µM), hits mostly activators; AID 923, 2007; 75,000 tested, 1.1% active; compound fluorescence, AFC spectral region (405/520 nm)
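Titrations up to 57 uM read every 20 sec for 3 min (405/520 nm) with 50 nM caspase 1 and 5 uM Ac-WEHD-AFC, pH 7.5 HEPES buffer. Fluorescence-vs-time intercept gave baseline, scaled against on-plate AFC standard.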
A350 autofl = compounds fluorescent in Alexa 350 spectral region; Compound autofluorescence, 340/450 nm, Alexa 350 dye-equivalents; stronger effect = higher value; 59,000 tested, 11% active; max dye-equivalent concentration, M; AID 590; in the data active = max dye-equivalent concentration above about 10 nM; inconclusive = mostly about 1.1 nM to 9.6 nM
Numbers stand for hits; - = inactive; ? = inconclusive; . = not tested or not shown; [ ] = another dose, or the depositor's remark. Unless noted, calls come from the whole dose curve; as a rule, active = well fitted curve in the direction sought with a large enough effect; inconclusive = small, poorly fitted or top-dose-only effect, or another doubt; inactive = no such curve, though single readings can be large; an effect the other way counts as inactive or inconclusive.

SMILES	4MU fluor	CRE Fsk mod	HADH2 inhib	HSD17B inhib	AID923	A350 autofl
CCCn1c(CNc2ccc(Br)cc2)nc2ccccc21	.	-	-	-	-	.
CC(CCc1ccco1)NC(=O)CSc1cc(=O)n(C)c2ccccc12 (centres undefined)	-	-	-	-	-	-
COC(=O)N1CCC2(CCN(C(=O)Nc3cccc(C#N)c3)CC2)CC1	-	-	?	-	-	-
O=C(CCn1nc(-c2ccccc2)c2ccccc2c1=O)N1CCN(c2ccccc2)CC1	-	?	-	-	-	-
Cc1sc2ncnc(OCC(=O)NCc3cccs3)c2c1C	?	-	-	-	-	1e-08M
CC1(C)OC[C@@H]2O[C@H](n3cnc4c(N)nc(Cl)nc43)[C@@H](OS(C)(=O)=O)[C@@H]2O1	-	-[7.6 µM]	-[11.4 µM]	-[11.4 µM]	-[11.5 µM]	-
COc1cc2c(C#N)c(N3CCCCC3)nc(N)c2c(N)n1	2.03e-07M	?	25.1µM	25.1µM	-	3.23e-07M
Cc1cc(NC(=O)COC(=O)CSc2nc3cc(Cl)ccc3n2Cc2ccccc2)no1	4.6e-08M	?	-	-	-	5.68e-08M
COc1ccccc1CN1CCC2(CC1)CCN(C(=O)c1ccncc1)CC2	-	-	-	-	-	-
COc1ccc(N2CSC3=C(C#N)C(c4cccs4)CC(=O)N3C2)cc1 (centres undefined)	-	-	?	25µM	-	-
NS(=O)(=O)c1cc2c(cc1C(F)(F)F)NC(Cc1ccccc1)NS2(=O)=O (centres undefined)	-	.	.	-	-	-
CC[C@@H]1OC(=O)[C@H](C)[C@H](O[C@@H]2C[C@](C)(OC)[C@H](O)[C@H](C)O2)[C@H](C)[C@H](O[C@@H]2O[C@@H](C)C[C@@H](N(C)C)[C@@H]2O)[C@](C)(O)C[C@H](C)C(=NOCOCCOC)[C@H](C)[C@H](O)[C@]1(C)O	-	-	-	-	-	-
CCc1ccc(N2CSC3=C(C#N)C(c4cccs4)CC(=O)N3C2)cc1 (centres undefined)	-	-	?	25µM	-	?
CCOc1ccccc1CN(CCc1ccc2c(c1)OCO2)Cc1ccccn1	.	-	-	-	-	.
CCCN1Cc2cccc(C(=O)Nc3ccc4c(c3)OCCO4)c2C1=O	.	13µM	-	-	-	.
Cn1c(=O)c2c(nc(N3CCCCCC3)n2Cc2cccc3ccccc23)n(C)c1=O	-	-	-	-	-	-
CN1CCN(c2nc3c(c(=O)n(C)c(=O)n3C)n2Cc2cccc3ccccc23)CC1	2.09e-08M	.	.	.	.	1.55e-08M
COc1ccccc1N1CCN(CC(=O)c2c(C)[nH]c3cc(C)ccc23)CC1	-	?	-	-	-	-
CCCc1cc(=O)oc2c(CN3CCCC3)c(O)c(Cl)cc12	1.5e-05M	.	.	.	.	1.6e-05M
Cc1ccc(S(=O)(=O)/N=C(/Nc2nc(C)cc(C)n2)N2CCOCC2)cc1	.	?	-[11.4 µM]	?	-	.
COCc1cc(C)nc(N2CCN(c3ccccc3)CC2)c1C#N	.	?	?	?	-	.
COc1ccc(CN(Cc2cc3cc(C)ccc3[nH]c2=O)C(=O)N(C)C)cc1	?	-	-	?	-	?
COCCN1Cc2cccc(C(=O)Nc3c(C)cc(C)cc3C)c2C1=O	-	?	-	-	-	-
Cc1noc(C)c1C(=O)N1CCC2(CCN(Cc3ccncc3)CC2)CC1	-	-	-	-	-	-
CC/C=C\C[C@H]1C(=O)CC[C@@H]1CC(=O)O	-	-	-	-	-	-
SMILES	4MU fluor	CRE Fsk mod	HADH2 inhib	HSD17B inhib	AID923	A350 autofl
CNc1nc(C)c(C#N)c(-c2ccccc2)c1C(C)=O	?	?	?	-	-	1.32e-08M
CCCc1cc(C(=O)Nc2sc(C(C)=O)c(C)c2C(=O)OCC)no1	.	0.63µM	-	-	-	.
COc1ccc2[nH]c(=O)c(CN(C(=O)c3ccncc3)C(C)C)cc2c1	1.3e-07M	?	-	20µM	-	1.7e-07M
N#Cc1c(C(F)(F)F)cc(C2CC2)[nH]c1=O	.	-	10µM	31.6µM	-	.
N#CC1=C2SCC(O)(c3ccccc3)N2C(=O)CC1c1ccccc1 (centres undefined)	-	.	.	.	.	-
c1ccc2c(c1)oc1c(N3CCOCC3)ncnc12	-	?	-	-	-	-
Nc1nc(-c2cc(-c3cccc4ccccc34)nc(N)n2)cc(-c2cccc3ccccc23)n1	-	-[7.6 µM]	-[11.4 µM]	-[11.4 µM]	-[11.5 µM]	-
CC(C)(C)N(Cc1cc2ccccc2[nH]c1=O)C(=O)c1cccnc1	-	-	-	-	-	-
COc1ccc(CC[N@+]2(C)COc3cc4oc(=O)cc(C)c4cc3C2)cc1OC	1.2e-08M	-[7.6 µM]	-[11.4 µM]	-[11.4 µM]	-[11.5 µM]	1.2e-08M
C#C[C@@]1(O)CC[C@@H]2[C@@H]3CCC4=C(CCC(=O)C4)[C@H]3CC[C@]21C	6.8e-08M	-	-	-	-	8.1e-08M
COc1cccc(C(=O)N(Cc2cc3cc(C)ccc3[nH]c2=O)C(C)C)c1	?	-	-	?	-	?
CCOc1ccc2[nH]c(=O)c(C(c3nnnn3Cc3ccco3)N3CCCC(C)C3)cc2c1 (centres undefined)	1.3e-07M	?	?	25µM	-	1.3e-07M
COCCNc1oc(-c2ccc(Cl)cc2)nc1C#N	8.54e-08M	.	.	.	.	9.53e-08M
COC(=O)CSc1nc(C2CC2)cc(C(F)(F)F)c1C#N	-	-	-	-	-	-
O=C1CCCc2nn(-c3ccccc3)c(-c3ccncc3)c21	-	?	-	-	-	-
O=C(c1cccs1)c1cn(CC(=O)N2CCc3ccccc3C2)c2ccccc12	1.13e-08M	-	-	-	-	?
CCOc1ccc2[nH]c(=O)c(C(c3nnnn3Cc3ccco3)N3CCC(C)CC3)cc2c1 (centres undefined)	1.1e-07M	-	-	32µM	-	1.1e-07M
C(=C\c1ccccc1)/CN1CCN(c2ncnc3c2oc2ccccc23)CC1	1.8e-08M	?	-	?	-	2e-08M
Cc1nc(NCc2ccccc2)c2nc(-c3ccccc3)n(CCN3CCCC3)c2n1	.	-	-	25.1µM	-	.
CCn1c(C)nc2cc(C(=O)n3cc(C(=O)c4cc(F)ccc4O)cn3)ccc21	?	-	-	-	-	1.58e-08M
CC(C)C[C@@H](CC(=O)N[C@@H](CCC(=O)O)CC(=O)O)NC(=O)[C@@H]1CNCC[C@H]1NC(=O)C[C@@H](NC(=O)C[C@H](Cc1c[nH]c2ccccc12)NC(=O)[C@@H]1CNCC[C@H]1N)C(C)C	.	-	-	.	.	.
Cc1ccc(OCCNC(=O)c2ccccc2N)cc1	.	-	?	25.1µM	-	.
Nc1nc(-n2cnnc2)nn1-c1ccccc1	.	.	-	-	-	.
c1ccc(Nc2ncncc2-c2ccoc2)cc1	-	-	?	-	-	-
CCc1nnc(SCc2cn3c(C)cc(C)nc3n2)n1N	1.3e-08M	-	25µM	25µM	-	1.5e-08M
